Several values for one entry are separate records, joined by “and”; a condition that tells them apart may be missing. Equal entries are not always repeated. The campaign covered roughly 410,000 compounds. About 18,000 (4.4%) were called active. Not shown: some 7% with an inconclusive outcome. Cut-off read from the data, not from the text of the source: active = activity change below about -60%; inconclusive = no clear call, values can overlap the other calls; inactive = above about -39%. The full list was thinned out, with actives kept by preference. More than one record can exist for a structure, and the calls need not agree.
% is set by controls: 0 for no effect and ±100 for the full control effect.

This assay in a line: qHTS Assay for inhibitors of the human cytomegalovirus (HCMV). To be noted: HFF cells, HCMV-luciferase reporter, 72 h; at 57.5 µM; stronger effect = lower value. An outline of the steps: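 Inhibition of viral replication was scored as loss of reporter luminescence in HFFs infected with HCMV-luciferase (MOI 1 PFU/cell) for 72 h; compounds tested at 2 doses, normalized to buffer and Salinomycin controls.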
With `CCCCCn1c(CCNC(=O)c2ccc(F)cc2)nc2ccccc21`, the activity change, negative = inhibition is -18.8% (inactive).
As for `C/C(CC(=O)NC(C)(C)C)=N\NC(=O)c1ccco1`, the figure is 16.9% (inactive); as for `Cc1cccc(C(=O)OC(C)C(=O)NC2CCCc3ccccc32)c1O` (stereo unspecified), -10.7% (inactive).
Then `COc1ccc(-n2nnc(-c3nsc(NC(=O)c4ccc(C)c(C)c4)n3)c2C)cc1Cl`, with -9.03% (inactive); and `CCCn1c2ccccc2c2cnn(CC(=O)NCCCN3CCCCC3CC)c(=O)c21` (stereo unspecified), with 5.34% (inactive) and -76.4% (active); and `O=C(/C=C/c1ccc(Cl)c([N+](=O)[O-])c1)c1cccnc1`, with -80.5% (active).
As for `O=C1NCC(Nc2ccccc2)C(=O)N1` (stereo unspecified), the figure is -7.88% (inactive).
`Cc1ccc(-c2nnc(SCC(=O)NCc3ccccc3)nc2-c2ccc(C)cc2)cc1`: the activity change, negative = inhibition was -16.5% (inactive).
As for `CCC(=O)Nc1cccc(-c2nc3cc(C)ccc3o2)c1`, the activity change, negative = inhibition was 103% (inactive).
Then `O=C(Nc1c(C(=O)N2CCCCC2)cnn1-c1ccccc1)c1ccco1`, with 22.9% (inactive); and `COc1cccc(C(=O)NC(=O)Nc2ccc(-c3cc(C(F)(F)F)nn3-c3ccccc3)cc2)c1`, with -6.79% (inactive); and `Cc1ccc(C2c3[nH]c4ccccc4c3CCN2C(=O)c2cccc(C)c2)cc1` (stereo unspecified), with -22.4% (inactive).
Take `CCCCSc1ncnc2c1sc1nc(N3CCOCC3)c3c(c12)CCCC3`: the activity change, negative = inhibition was 1.23% (inactive).
Then `N#Cc1cc([N+](=O)[O-])ccc1NCC1CCCO1` (stereo unspecified), with 11.1% (inactive).
As to `Cn1c(SCC(=O)Nc2cccc(O)c2)nnc1-c1ccc(S(=O)(=O)N2CCOCC2)cc1`, the activity change, negative = inhibition is -70.3% (active).
`COc1ccc(NC(=O)CSc2ncnc3[nH]ncc23)cc1`: the activity change, negative = inhibition is -2.36% (inactive).
As for `CC(C)NC(=O)c1ccc(Sc2ccccc2)c([N+](=O)[O-])c1`, the figure is -15.4% (inactive).
As for `Cc1nn(-c2ccccc2)c2c1C(c1cccc([N+](=O)[O-])c1)N(c1ccccc1)C(=O)N2` (stereo unspecified), the figure is -9.36% (inactive); as for `C=CCC(C(=O)c1ccccc1)[N+](C)(C)CC=C` (stereo unspecified), 12.4% (inactive).
Then `CC(C)NC(=O)N1CC(=O)N2[C@H](CO)[C@@H](c3ccc(Br)cc3)[C@H]2C1`, with 1.46% (inactive).
As to `CC(=O)c1ccc(N2CCN(C3C(=O)c4ccccc4N3C(C)=O)CC2)cc1` (stereo unspecified), the activity change, negative = inhibition is 0% (inactive).
As for `Nn1c(SCC(=O)NC2CCCc3ccccc32)nnc1C1CC1` (stereo unspecified), the figure is 40.9% (inactive); as for `Cn1nnnc1SCCCNCc1cccc(OCc2ccc(Cl)cc2)c1`, 12.4% (inactive); as for `COCCn1c(C)cc(C(=O)CSc2nc3ccccc3c(=O)n2C(C)COC)c1C` (stereo unspecified), -66% (active).
Then `Cc1ccc(-n2c(=O)c3cccnc3n2CC(=O)Nc2ccccc2C(F)(F)F)cc1C`, with -5.4% (inactive).
Then `O=C(NCCN1CCN(C(=O)c2cccc([N+](=O)[O-])c2)CC1)C(=O)NCc1ccc(Cl)cc1`, with 27.7% (inactive); and `Cc1[nH]c(=O)c(C(=O)/C=C/c2ccccc2)c2c1CCCC2`, with -104% (active).
With `COc1ccc(CCNc2ncnc3c2nnn3Cc2ccccc2)cc1`, the activity change, negative = inhibition is -95.1% (active).
As for `Cc1ccc2oc(=O)c3cnn(CC(=O)N4CCN(c5cccc(Cl)c5)CC4)c3c2c1`, the figure is -2.47% (inactive); as for `CCC(=O)N1CCc2cc(S(=O)(=O)NC(CC(C)C)C(=O)NCCc3cccc(C)c3)ccc21` (stereo unspecified), -11.4% (inactive); as for `COc1cccc(CNC(=O)[C@@H]2CCCN2C(=O)[C@@H]2CCCN2C(=O)c2ccccc2)c1`, -2.63% (inactive).
Turning to `CCC(C(=O)Nc1cccc(Cl)c1C)n1nc(-c2ccc(C)cc2)ccc1=O` (stereo unspecified), the activity change, negative = inhibition was 12.4% (inactive).
Take `CCCCCCNCCn1cnc2c(N)ncnc21`: the activity change, negative = inhibition was -40% (inactive).
As for `S=C(NCCC1=CCCCC1)Nc1ccccc1`, the figure is -67% (active); as for `CSc1nc(-c2ccccc2Cl)nc2c1Cc1c(CO)cnc(C)c1O2`, 9.54% (inactive).
As for `COC(=O)C1(C)CC1(c1ccccc1)c1ccccc1` (stereo unspecified), the figure is 13.4% (inactive); as for `COc1ccc(Cn2ccnc2SCC(=O)NCc2ccco2)cc1`, -17.3% (inactive); as for `COc1ccccc1N1CCN(c2ncnc3onc(-c4cccc(Cl)c4)c23)CC1`, 10.1% (inactive).
As for `O=C(N/N=C/c1ccccc1O)/C(=C/c1ccccc1)CCO`, the figure is -88.1% (active).
As to `COc1ccc(OC)c(NC(=O)Cn2c(=O)n(Cc3ccccc3)c(=O)c3ccccc32)c1`, the activity change, negative = inhibition is -3.04% (inactive).
As for `COc1ccc(CCNC(=O)COC(=O)Cc2ccccc2F)cc1`, the figure is 3.43% (inactive).
Then `CCOC(=O)C1CCN(c2ncnc3c2c(-c2ccccc2)cn3-c2ccc(C)cc2)CC1`, with -37.8% (inactive); and `O=C(CC1(O)C(=O)N(CN2CCOCC2)c2ccccc21)c1ccccc1` (stereo unspecified), with 23.8% (inactive).
As for `CCn1c2ccccc2c2nnc(SCC(=O)O)nc21`, the figure is -4.51% (inactive); as for `O=C(Cc1ccc(Cl)cc1)NCCN1CCN(C(=O)Cc2ccc(Cl)cc2)CC1`, -18.4% (inactive).
Turning to `COc1ccc(-c2nc3sc(CCNS(=O)(=O)c4ccc(F)c(C)c4)c(C)n3n2)cc1`, the activity change, negative = inhibition was -32.9% (inactive).
As for `Nc1nc(NCC2CCCO2)nc(Nc2ccccc2F)c1[N+](=O)[O-]` (stereo unspecified), the figure is -34.2% (inactive); as for `COc1ccc(Cn2c(C(=O)O)c(CNCCc3cccs3)c3ccc(OC)cc32)cc1`, -4.9% (inactive); as for `Oc1cccc2cc(-c3ccncc3)cnc12`, -101% (active).
As to `CCOC(=O)c1c(N)n(-c2cccc(C)c2C)c2nc3ccccc3nc12`, the activity change, negative = inhibition was 3.84% (inactive).
`Cc1ccc(N2CC(NC(=O)Cc3cccs3)CC2=O)cc1` (stereo unspecified): the activity change, negative = inhibition was 76% (inactive).
Then `COc1ccc2c(c1)c(C(=O)N/N=C/c1cccs1)c(C)n2C`, with -14.7% (inactive).
As for `O=C(NCCN1CCN(Cc2ccccc2)CC1)c1cc2c(=O)[nH]c3ccccc3c2s1`, the figure is -8.01% (inactive); as for `COc1cc(CNCCSc2nnnn2C)ccc1OCc1c(F)cccc1Cl`, -60.3% (active); as for `CCn1c(=O)cc(OCC(=O)Nc2cc(Cl)c(OC)cc2OC)c2ccccc21`, 0.565% (inactive).
Then `C=CCSc1nnc(Cn2c(=O)sc3ccccc32)n1C`, with -2.22% (inactive).

Values taken from PubChem BioAssay AID1259415 (National Center for Advancing Translational Sciences (NCATS), 2018).
